Test in all cases: NCI-60 one-dose screen, 48 h (100 = growth as untreated, 0 = no growth, -100 = all killed)
Common to all, as to settings: 10 µM

Experiment [1] has as its system HCT-15 colon.
In experiment [2] the test system is HT29 colon.
For experiment [3], the system named is SNB-75 CNS.
For experiment [4], the system named is SNB-19 CNS.
Experiment [5] deals with U251 CNS.
Experiment [6] has as its system PC-3 prostate.
The test system of experiment [7] is SK-MEL-5 melanoma.
Experiment [8] relates to UACC-62 melanoma.
Experiment [9] has as its system LOX IMVI melanoma.
In experiment [10] the test system is SK-MEL-28 melanoma.
The test system of experiment [11] is SK-MEL-2 melanoma.
In experiment [12] the test system is EKVX NSCLC.
The subject of experiment [13] is SN12C renal.
Experiment [14] has as its system UO-31 renal.
Experiment [15] concerns TK-10 renal.
Experiment [16] relates to ACHN renal.
Experiment [17] relates to CAKI-1 renal.
Experiment [18] relates to A498 renal.
Experiment [19] deals with CCRF-CEM leukemia.
The test system of experiment [20] is MOLT-4 leukemia.

About 83,000 compounds went through this panel and 20% of them were active in at least one assay; those are over-represented in the sample as a whole.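 How to read the values: 0–100, growth inhibition (40 = 60% inhibited); 0, no net growth; -100 to 0, cell death (-40 = 40% of starting cells died; -100 = all dead).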 Values without a mark were called inactive. Active and inactive are the calls of the source. How the source made its calls: active means growth percent below 10; inactive means the rest.

As for `CCOC(=O)c1c(Cl)c2c(n1Cc1cccc(OC)c1)-c1oncc1CC2`, the growth in experiment [1] is 30.8%; in [2] it was 7.37% (active); in [3] it was -11.7% (active); in experiment [4] it was 34%; in [5], 26%; in experiment [6], 31.7%. Also, the growth in experiment [7] was 20.9%; in experiment [8] it was 33.6%; in experiment [9], 38.3%; in experiment [10] it was 34%; in experiment [11] it was 27.8%; in experiment [12] it was 56.4%. Also, the growth is 42.7% in [13]; -1.88% (active) in [14]; 54.7% in [15]; 44.8% in experiment [16]; 7.94% (active) in [17]; 1.89% (active) in experiment [18]. Besides, the growth in experiment [19] is 15.8%; in [20], 25.9%.
With `O=C(c1ccccc1)C(Sc1ccccc1)c1ccccc1` (stereo not given), the growth in experiment [1] is 60.7%; in experiment [2], 45.6%; in [3] it was 101%; in [4], 110%; in [5], 79.4%; in experiment [6], 73%. Moreover, the growth in experiment [7] was 108%; in experiment [8], 83.5%; in experiment [9], 74.5%; in experiment [10], 94.1%; in [11] it was 62%; in experiment [12] it was 106%. Also, the growth was 87.7% in experiment [13]; 79.9% in [14]; 101% in experiment [15]; 34.5% in experiment [16]; 82.5% in experiment [17]; 92.1% in experiment [18]. The growth in experiment [19] was 89.9%; in experiment [20], 67%.
For the compound `CC1(C)CCc2cc(-c3ccn(S(=O)(=O)c4ccc(Cl)cc4)n3)ccc2O1`, the growth in experiment [1] was 91.3%; in [2], 70.9%; in experiment [3] it was 92.3%; in [4] it was 100%; in experiment [5] it was 74.2%; in experiment [6], 56.8%. Moreover, the growth in experiment [7] was 47.2%; in [8], 75%; in experiment [9], 72.2%; in [10] it was 94.7%; in [11], 92.2%; in experiment [12] it was 54.5%. Besides, the growth was 72.8% in [13]; 75.6% in [14]; 77% in experiment [15]; 89.4% in experiment [16]; 64.3% in experiment [17]; 70.8% in experiment [18]. In addition, the results for the growth in experiment [19] and in experiment [20] were 64.2% and 65.4%, respectively.
As to `Nc1cc2c(cc1Cl)-c1ccc(Cl)cc1C2=O`, the growth was 99.7% in [1]; 97.5% in [2]; 89.7% in experiment [3]; 98.7% in experiment [4]; 91.1% in [5]; 94.2% in experiment [6]. For the same compound, the growth in [7] was 108%; in experiment [8], 95.7%; in [9], 95.1%; in [10] it was 109%; in experiment [11] it was 95.7%; in experiment [12] it was 67.7%. Further, the growth in experiment [13] was 93.1%; in [14], 61.6%; in [15], 117%; in [16], 98.4%; in experiment [17], 96.4%; in experiment [18], 95.7%. For the same compound, the growth in experiment [19] was 86.1%; in [20], 81.4%.
Take `C=CCn1ccc(=O)nc1SC`: the growth in [1] was 110%; in [2], 97.6%; in experiment [3], 91.2%; in [4], 106%; in experiment [5] it was 102%; in [6] it was 95.7%. Besides, the growth in [7] was 112%; in experiment [8] it was 105%; in [9] it was 99.7%; in experiment [10] it was 112%; in experiment [11], 107%; in [12], 104%. Further, the growth in [13] is 104%; in experiment [14] it was 89%; in experiment [15] it was 101%; in experiment [16], 108%; in experiment [17] it was 106%; in experiment [18], 104%. Further, the growth in experiment [19] was 104%; in [20] it was 100%.
Consider `Cc1cn(C(=O)/C(Cl)=C(/Cl)C(=O)O)c2ccccc12`, for which the growth in experiment [1] was 105%; in [2] it was 110%; in [3], 73%; in [4], 106%; in experiment [5], 114%; in experiment [6] it was 83.6%. For the same compound, the growth was 104% in [7]; 94% in [8]; 93.7% in experiment [9]; 112% in [10]; 105% in [11]; 81.7% in experiment [12]. Besides, the growth is 97.6% in [13]; 59.1% in experiment [14]; 127% in [15]; 97.8% in [16]; 97.9% in [17]; 124% in experiment [18]. Further, the growth in [19] was 37.2%; in [20], 103%.
On to `CCOC(=O)C(=O)Cc1cccnn1`, for which the growth in experiment [1] is 102%; in experiment [2] it was 101%; in experiment [3], 78%; in [4], 102%; in experiment [5], 96.8%; in experiment [6] it was 91.7%. Also, the growth in [7] was 108%; in [8], 99.7%; in experiment [9] it was 99.5%; in experiment [10] it was 108%; in [11], 103%; in experiment [12], 111%. Besides, the growth in experiment [13] was 99.9%; in [14], 82.9%; in experiment [15], 101%; in experiment [16] it was 103%; in experiment [17], 103%; in [18], 113%. Also, the growth in experiment [19] was 91.7%; in [20], 93.4%.
As for `CC(C)/C(=N/O)c1ccccc1`, the growth was 110% in experiment [1]; 97.4% in [2]; 94.5% in experiment [3]; 102% in experiment [4]; 112% in experiment [5]; 102% in [6]. The growth in experiment [7] was 104%; in experiment [8] it was 107%; in experiment [9], 94.5%; in experiment [10], 113%; in experiment [11] it was 101%; in [12], 102%. The growth is 102% in experiment [13]; 93.8% in experiment [14]; 104% in experiment [15]; 107% in experiment [16]; 107% in experiment [17]; 113% in [18]. Besides, the growth was 103% in experiment [19] and 94% in experiment [20].

(Values after PubChem BioAssay (NCI).)
